# Reference: PubChem BioAssay (Tox21)
# Results filed as inconclusive are left out. Entries that show only a call come without a potency. A number with no mark means an inactive call. Activity calls are given as the source filed them. Unless noted, calls come from the whole dose curve; as a rule, active = well fitted curve in the direction sought with a large enough effect in the repeat runs; inconclusive = weak or mixed curves; inactive = no such curve, though single readings can be large; an effect the other way counts as inactive or inconclusive.
# Experiments:
# [1] = target: Retinoic acid receptor RXR-alpha (Homo sapiens) (UniProt P19793); experiment: qHTS assay to identify small molecule agonists of the RXR signaling pathway (AID 1159527; calls by dose curve; note: nearly all actives have a fitted effect of over 35% in size)
# Summary of the method: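 Read-out: beta-lactamase FRET ratio (405 nm excitation, 460 and 530 nm emission) after 2 hr substrate loading at room temperature. Cells were RXR-alpha-UAS-bla HEK 293T treated with compounds for 16 hr in 2% charcoal-stripped FBS medium.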
# [2] = qHTS assay to identify small molecule agonists of the RXR signaling pathway - cell viability counter screen (AID 1159529); note: series mostly up to about 77 µM; nearly all actives have a fitted effect of over 50% in size
# Summary of the method: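 HEK 293T RXRa-bla cells, 2% CS-FBS; 5 h settle; cpd 16 h 37 C, 5% CO2; CellTiter-Glo 30 min RT, luminescence. Tetraoctyl ammonium bromide as positive control.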
# [3] = qHTS assay to identify small molecule antagonists of the retinoid acid receptor (RAR) signaling pathway - cell viability counter screen (AID 1159551); note: nearly all actives have a fitted effect of over 35% in size
# Summary of the method: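 Following overnight attachment, C3RL4 reporter cells received DMSO-dissolved compounds and then retinol (1 uM final). Six hours later at 37 C, ATP content was measured by CellTiter-Glo luminescence.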
# [4] = qHTS assay to identify small molecule antagonists of the retinoic acid receptor (RAR) signaling pathway (AID 1159552; note: nearly all actives have a fitted effect of over 50% in size)
# Summary of the method: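 Cells of the C3RL4 line were seeded, incubated overnight, then dosed with compounds in DMSO followed immediately by retinol (1 uM final). Six hours later luciferase detection reagent went in; signal was measured after 30 min at RT.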
# [5] = qHTS assay to identify small molecule agonists of the retinoic acid receptor (RAR) signaling pathway (AID 1159553)
# Summary of the method: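 Cell line C3RL4, RARE luciferase reporter. Treatment: compounds in DMSO, 6 hr, 37 C, 5% CO2, after overnight plating. Detection: luminescence, 30 min RT after reagent.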
# [6] = qHTS assay to identify small molecule antagonists of the estrogen related receptor (ERR) signaling pathway from Tox21 library - cell viability counter screen (AID 1224834); note: nearly all actives have a fitted effect of over 30% in size
# Summary of the method: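 Viability readout (CellTiter-Fluor fluorescence, 30 min at 37 C) multiplexed with the ERR assay; cells treated 17.5 h at 37 C with compounds delivered in DMSO.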
# [7] = target: Luciferin 4-monooxygenase (Photinus pyralis) (UniProt P08659); experiment: qHTS assay to identify small molecule inhibitors of firefly luciferase (AID 1224835); note: series mostly up to about 120 µM; nearly all actives have a fitted effect of over 25% in size
# Summary of the method: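 Inhibition of purified Photinus luciferase is measured by luminescence. Substrate levels (D-luciferin, ATP) sit at their KM values. Each compound is tested in a concentration series.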
# [8] = qHTS assay to identify small molecule agonists of the constitutive androstane receptor (CAR) signaling pathway - cell viability counter screen (AID 1224836); note: series mostly up to about 92 µM; nearly all actives have a fitted effect of over 45% in size
# Summary of the method: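 HepG2-CYP2B6-hCAR, 2500 cells/well, 4 h pre-incubation; cpd 15 conc + PK11195 0.75 uM final; 23 h, 37 C/5% CO2; CellTiter-Fluor, fluorescence.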
# [9] = qHTS assay to identify small molecule antagonists of the constitutive androstane receptor (CAR) signaling pathway - cell viability counter screen (AID 1224837); note: series mostly up to about 92 µM; nearly all actives have a fitted effect of over 45% in size
# Summary of the method: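 Fluorescence from CellTiter-Fluor served as the viability signal. Human hepatoma HepG2 cells stably bearing hCAR and CYP2B6-2.2kb received compound plus CITCO (50 nM final) for 23 hr.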
# [10] = target: Nuclear receptor subfamily 1 group I member 3 (Homo sapiens) (UniProt Q14994); experiment: qHTS assay to identify small molecule antagonists of the constitutive androstane receptor (CAR) signaling pathway (AID 1224838);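 note: HepG2 cells stably expressing hCAR with CYP2B6 luciferase reporter stimulated by CITCO; nearly all actives have a fitted effect of over 40% in size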
# Summary of the method: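 Quantitative HTS in double-stable HepG2-CYP2B6-hCAR cells. After 4 h plating, cells get compound (15 concentrations) and CITCO at 50 nM final, incubate 24 h at 37 C, then ONE-Glo luminescence is read.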
# [11] = target: Nuclear receptor subfamily 1 group I member 3 (Homo sapiens) (UniProt Q14994); experiment: qHTS assay to identify small molecule agonists of the constitutive androstane receptor (CAR) signaling pathway (AID 1224839); note: nearly all actives have a fitted effect of over 15% in size; note: potency is the fitted concentration of half-maximal effect;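 for activation: HepG2 cells stably carrying human CAR and a CYP2B6 luciferase reporter; series mostly up to about 92 µM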
# Summary of the method: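 HepG2-CYP2B6-hCAR cells, 2500/well, 4 h pre-incubation; compounds 15 conc.; PK11195 0.75 uM final; 24 h, 37 C/5% CO2; ONE-Glo luciferase read.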
# [12] = qHTS assay to identify small molecule antagonists of the estrogen related receptor signaling pathway with the pleiotropic PPARgamma coactivator (PGC) from Tox21 10K library - cell viability counter screen (AID 1224840; active = well fitted cell-killing curve with a large enough effect in the repeat runs, not every such curve was filed as active; note: nearly all actives have a fitted effect of over 40% in size)
# Summary of the method: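 Compounds in DMSO, alongside positive and negative controls, were pinned onto PGC/ERR cells (2,000 per well). Exposure lasted 17.5 hours at 37 C, followed by a 30-minute CellTiter-Fluor incubation and fluorescence reading.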
# [13] = qHTS assay to identify small molecule antagonists of the estrogen related receptor signaling pathway with the pleiotropic PPARgamma coactivator (PGC) from Tox21 10K library (AID 1224841; call rule not given here; note: series mostly up to about 92 µM; actives are mostly falling curves and most rising ones were filed inactive; nearly all actives have a fitted effect of over 50% in size)
# Summary of the method: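 Compound exposure ran 18 hours at 37 C in PGC/ERR cells (2,000/well) that had first rested 6 hours in a 37 C/5% CO2 incubator. Luciferase activity was then detected with One-Glo after a 30-minute room-temperature step.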
# [14] = qHTS assay to identify small molecule agonists of the estrogen related receptor signaling pathway with the pleiotropic PPARgamma coactivator (PGC) from Tox21 10K library (AID 1224842); note: nearly all actives have a fitted effect of over 15% in size
# Summary of the method: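 Luminescence from One-Glo (30 min, room temperature) measured after PGC/ERR cells had 18 h at 37 C with pinned compound (23 nL in DMSO). Cells had been seeded at 2,000 per well and pre-incubated 6 h.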
# Chain of Nuclear receptor subfamily 1 group I member 3 (Homo sapiens) (Q14994 whole entry, looked up): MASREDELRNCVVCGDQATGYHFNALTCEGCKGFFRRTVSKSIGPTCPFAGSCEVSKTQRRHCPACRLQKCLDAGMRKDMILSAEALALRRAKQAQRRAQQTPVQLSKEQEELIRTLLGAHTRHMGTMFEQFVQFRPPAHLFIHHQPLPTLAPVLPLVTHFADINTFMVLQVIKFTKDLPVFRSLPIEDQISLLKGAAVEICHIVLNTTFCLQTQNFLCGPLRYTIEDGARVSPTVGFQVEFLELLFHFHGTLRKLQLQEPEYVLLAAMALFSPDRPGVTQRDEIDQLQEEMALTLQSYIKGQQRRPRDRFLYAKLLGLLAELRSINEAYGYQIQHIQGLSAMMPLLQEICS
# Chain of Luciferin 4-monooxygenase (Photinus pyralis) (P08659 whole entry, looked up): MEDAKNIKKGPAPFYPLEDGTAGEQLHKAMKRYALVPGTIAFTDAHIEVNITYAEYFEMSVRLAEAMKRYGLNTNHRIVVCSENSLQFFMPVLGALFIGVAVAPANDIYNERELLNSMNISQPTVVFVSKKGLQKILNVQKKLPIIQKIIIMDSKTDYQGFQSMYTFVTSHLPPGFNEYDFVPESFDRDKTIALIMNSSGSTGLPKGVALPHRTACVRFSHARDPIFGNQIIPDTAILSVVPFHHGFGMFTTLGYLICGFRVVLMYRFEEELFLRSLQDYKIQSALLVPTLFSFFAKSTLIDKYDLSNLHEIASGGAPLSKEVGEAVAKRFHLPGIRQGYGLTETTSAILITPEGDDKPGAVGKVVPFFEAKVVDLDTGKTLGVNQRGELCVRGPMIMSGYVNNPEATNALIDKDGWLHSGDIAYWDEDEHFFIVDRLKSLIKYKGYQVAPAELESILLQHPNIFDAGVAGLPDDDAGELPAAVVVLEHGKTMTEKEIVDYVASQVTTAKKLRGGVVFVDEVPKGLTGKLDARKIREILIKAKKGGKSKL
# Chain of Retinoic acid receptor RXR-alpha (Homo sapiens) (P19793 whole entry, looked up): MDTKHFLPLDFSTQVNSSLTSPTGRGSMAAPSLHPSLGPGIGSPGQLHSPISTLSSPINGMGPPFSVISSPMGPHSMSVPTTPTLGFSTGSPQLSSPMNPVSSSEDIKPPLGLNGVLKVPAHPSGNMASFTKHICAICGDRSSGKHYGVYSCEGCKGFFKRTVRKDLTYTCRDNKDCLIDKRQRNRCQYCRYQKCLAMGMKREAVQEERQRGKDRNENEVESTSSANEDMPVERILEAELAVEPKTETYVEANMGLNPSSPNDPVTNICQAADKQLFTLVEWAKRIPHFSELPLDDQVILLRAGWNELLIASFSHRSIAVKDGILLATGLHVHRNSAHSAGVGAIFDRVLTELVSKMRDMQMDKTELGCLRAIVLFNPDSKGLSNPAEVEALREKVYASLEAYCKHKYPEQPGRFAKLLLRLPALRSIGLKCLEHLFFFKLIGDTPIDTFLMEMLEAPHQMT
smiles,measurement,setting,value
N[C@@H](C(=O)N[C@@H]1C(=O)N2C(C(=O)O)=C(Cl)CS[C@H]12)c1ccccc1,activation,[1],3.92% [at 6.98 µM]
same,"activity change, negative = cytotoxicity",[2],16.6% [at 6.97 µM]
same,"activity change, negative = cytotoxicity",[3],2.73% [at 8.39 µM]
same,"activity, negative = inhibition",[4],-6.75% [at 8.39 µM]
same,activation,[5],0.152% [at 8.36 µM]
same,"viability change, negative = cytotoxic",[6],3.31% [at 8.39 µM]
same,"activity change, negative = inhibition",[7],-5.09% [at 10.5 µM]
same,"viability change, negative = cytotoxic",[8],0.971% [at 8.39 µM]
same,"activity change, negative = cytotoxicity",[9],8.33% [at 8.39 µM]
same,"activity, negative = inhibition",[10],-13.2% [at 8.39 µM]
same,activation,[11],-1.38% [at 8.39 µM]
same,"viability change, negative = cytotoxic",[12],10.3% [at 8.39 µM]
same,"activity, negative = inhibition",[13],-0.314% [at 8.39 µM]
same,activation,[14],-0.0958% [at 8.39 µM]
Cn1c(N)c(N=O)c(=O)n(C)c1=O,Potency,[1],inactive
same,Potency,[2],inactive
same,outcome,[3],inactive
same,Potency,[4],inactive
same,Potency,[5],inactive
same,Potency,[6],inactive
same,Potency,[7],inactive
same,Potency,[8],inactive
same,Potency,[9],inactive
same,Potency,[10],inactive
same,Potency,[11],inactive
same,Potency,[12],inactive
same,Potency,[13],inactive
C=CCCCCCCCCC=O,Potency,[1],inactive
same,Potency,[2],inactive
same,outcome,[3],inactive
same,Potency,[4],inactive
same,Potency,[5],inactive
same,Potency,[6],inactive
same,Potency,[7],inactive
same,Potency,[8],inactive
same,Potency,[9],inactive
same,Potency,[10],inactive
same,Potency,[11],inactive
same,Potency,[12],inactive
same,Potency,[13],inactive
same,outcome,[14],inactive
O=c1[nH]c(=O)n([C@H]2C[C@H](O)[C@@H](CO)O2)cc1I,Potency,[1],inactive
same,Potency,[2],inactive
same,outcome,[3],inactive
same,Potency,[4],inactive
same,Potency,[5],inactive
same,Potency,[6],inactive
same,Potency,[7],inactive
same,Potency,[8],inactive
same,Potency,[9],inactive
same,Potency,[10],inactive
same,Potency,[11],11.9 µM (active)
same,Potency,[12],inactive
same,Potency,[13],inactive
COCCCOCCCOC,Potency,[1],inactive
same,Potency,[2],inactive
same,outcome,[3],inactive
same,Potency,[4],inactive
same,Potency,[5],inactive
same,Potency,[6],inactive
same,Potency,[7],inactive
same,Potency,[8],inactive
same,Potency,[9],inactive
same,Potency,[10],inactive
same,Potency,[11],inactive
same,Potency,[12],inactive
same,Potency,[13],inactive
same,outcome,[14],inactive
COC(C)(C)CCCC(C)CC=O (configuration not stated),Potency,[1],inactive
same,Potency,[2],inactive
same,outcome,[3],inactive
same,Potency,[4],inactive
same,Potency,[5],inactive
same,Potency,[6],inactive
same,Potency,[7],inactive
same,Potency,[8],inactive
same,Potency,[9],inactive
same,Potency,[10],inactive
same,Potency,[11],inactive
same,Potency,[12],inactive
same,Potency,[13],inactive
CCOC(=O)c1ccc(C)cc1,Potency,[1],inactive
same,Potency,[2],inactive
same,outcome,[3],inactive
same,Potency,[4],inactive
same,Potency,[5],inactive
same,Potency,[6],inactive
same,Potency,[7],inactive
same,Potency,[8],inactive
same,Potency,[9],inactive
same,Potency,[10],inactive
same,Potency,[11],inactive
same,Potency,[12],inactive
same,Potency,[13],inactive
same,outcome,[14],inactive
CCSC(=O)N(CC(C)C)CC(C)C,Potency,[1],inactive
same,Potency,[2],inactive
same,outcome,[3],inactive
same,Potency,[4],inactive
same,Potency,[5],inactive
same,Potency,[6],inactive
same,Potency,[7],inactive
same,Potency,[8],inactive
same,Potency,[9],inactive
same,Potency,[10],inactive
same,Potency,[11],inactive
same,Potency,[12],inactive
same,Potency,[13],inactive
CN(C(=O)c1c(O)c2ccccc2n(C)c1=O)c1ccccc1,Potency,[1],inactive
same,Potency,[2],inactive
same,outcome,[3],inactive
same,Potency,[4],inactive
same,Potency,[5],inactive
same,Potency,[6],inactive
same,Potency,[7],inactive
same,Potency,[8],inactive
same,Potency,[9],inactive
same,Potency,[10],inactive
same,Potency,[11],inactive
same,Potency,[12],inactive
same,Potency,[13],inactive
same,outcome,[14],inactive
